Compounds with a hit are over-represented: about 2% of the library has one in this group of screens.
TDP43 rescue = inhibitors of TDP-43 toxicity in yeast | Potency, µM (titrated, usually from 46.1 µM), hits mostly activators | 410,000 compounds, 1.8% hits | TDP-43 expressing yeast growth rescue, BacTiter-Glo, 24 h | AID 652104; note: nearly all actives have a fitted effect of over 50% in size
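Galactose-induced TDP-43 yeast, OD600=0.02, compound pinned; 24 hr, 30 deg C; BacTiter-Glo luminescence for growth. Inhibitors of TDP-43 toxicity read as activators.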
FUS suppressor = suppressors of FUS proteinopathy in yeast; S. cerevisiae FUS-expressing, growth rescue, OD600, 24 h; Potency, µM (series often up to 76.6 µM), most hits filed as activators; 390,000 compounds, 0.24% hits; AID 1347120; note: nearly all actives have a fitted effect of over 55% in size
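Restored growth of FUS-toxic S. cerevisiae, read as 600 nm absorbance after 24 h at 30C in galactose medium (starting OD 0.005). Controls CP55940 and DMSO.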
aSyn rescue = inhibitors of alpha-synuclein toxicity in yeast. Yeast expressing alpha-synuclein, growth rescue, BacTiter-Glo, 24 h. 370,000 compounds, 0.14% hits. Potency, µM (doses to about 46.1 µM), usual class: activators; note: nearly all actives have a fitted effect of over 65% in size
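Galactose-induced alpha-syn yeast (OD600=0.02, raffinose-pregrown) + pinned cpd, 24 hr, 30 deg C; growth by BacTiter-Glo luminescence. Growth restoration scores as activation.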
Glioma ERSR ind = ER stress response induction in glioma; U87-MG GRP78 promoter luciferase reporter, 16 h; Potency, µM, actives largely listed as activators; 420,000 compounds, 0.02% hits; AID 602332; note: series mostly up to about 76 µM; nearly all actives have a fitted effect of over 35% in size
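Stably transfected U87-MG glioma cells carrying a GRP78-based luciferase sensor; 16 h compound incubation. Luminescence end-point read 10 min after Bright-Glo addition at room temperature.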
MBNL1-CUG inh = inhibitors of human MBNL1 binding to CUG repeat RNA. Potency, µM (titrated, usually from 57.5 µM), actives largely listed as inhibitors. Q9NR56. 280,000 compounds, 0.036% hits. AID 2675. TR-FRET MBNL1-His/biotin-(CUG)12 binding, 665/545 ratio; active = well fitted inhibition curve with a large enough effect in the signal ratio, with a control signal flat, not every such curve was filed as active; inconclusive = small, poorly fitted or top-dose-only effect, or effect the other way, or a change in a side signal; inactive = no such curve, though single readings can be large or run the other way; the % refers to the signal ratio
Target sequence (Q9NR56 whole entry, looked up): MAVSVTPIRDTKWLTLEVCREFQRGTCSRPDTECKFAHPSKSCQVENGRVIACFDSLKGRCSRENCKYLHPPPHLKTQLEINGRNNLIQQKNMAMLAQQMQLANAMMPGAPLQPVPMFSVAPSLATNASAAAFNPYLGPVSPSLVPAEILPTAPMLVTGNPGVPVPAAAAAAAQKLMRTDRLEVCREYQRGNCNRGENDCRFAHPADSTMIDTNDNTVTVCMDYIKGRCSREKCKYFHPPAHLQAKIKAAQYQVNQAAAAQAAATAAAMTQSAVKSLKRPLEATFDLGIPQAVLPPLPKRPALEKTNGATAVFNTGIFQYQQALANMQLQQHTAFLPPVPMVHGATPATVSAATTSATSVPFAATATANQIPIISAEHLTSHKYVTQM
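TR-FRET between His-tagged MBNL1 and biotin-(CUG)12 RNA, detected with Tb anti-His antibody (0.055 ng/ul) and streptavidin-XL665 (5 nM), 60 min at room temperature. Compounds titrated 92 nM to 58 uM; 665/545 nm ratio normalized to buffer and complex controls.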
Abeta yeast res = compounds reversing amyloid beta toxicity in yeast; AID 1347071; 410,000 compounds, 0.063% hits; yeast expressing A-beta42, growth rescue, OD600, 48 h; response scale: 0% DMSO, 100% iron-clioquinol control; Potency, µM (top dose mostly 46.1 µM), usual class: activators; note: nearly all actives have a fitted effect of over 55% in size
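Yeast A-beta toxicity model in growth medium with pinned compounds, 48 h at 30 C; growth read as absorbance at 600 nm. Normalized to FeCl3/clioquinol equimolar mix (positive) and DMSO (negative).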
Hits are given with their value; n = inactive; u = inconclusive; x = not tested or not shown; [ ] = remark or other dose. Unless noted, calls come from the whole dose curve; as a rule, active = well fitted curve in the direction sought with a large enough effect; inconclusive = small, poorly fitted or top-dose-only effect, or another doubt; inactive = no such curve, though single readings can be large; an effect the other way counts as inactive or inconclusive.

SMILES | TDP43 rescue | FUS suppressor | aSyn rescue | Glioma ERSR ind | MBNL1-CUG inh | Abeta yeast res
CCOC(=O)N1CCN(Cc2ccc3c(c2)CN(C(=O)c2noc4c2CCCC4)CCO3)CC1 | x | x | x | n | x | x
Cc1cccc(CN2CCc3nnc(C(C)NC(=O)C4CCOCC4)n3CC2)c1 (configuration not stated) | x | x | x | n | x | x
O=C(CN1CCN(CC(=O)Nc2ccccc2C(F)(F)F)CC1)Nc1ccccc1F | n | n | n | n | n | n
CCCCCCc1ccc(C(=O)CCN(C)C)cc1 | x | x | x | n | x | x
Cc1noc(C)c1C(=O)N1CCC(n2nnc3ncccc32)CC1 | x | n | x | x | x | x
O=C(Nc1nccs1)C(Br)C(Br)c1ccccc1 (configuration not stated) | 10µM | n | n | n | n | n
Cc1nc(N2CCC(C)CC2)c2c(C)c(C(=O)Nc3ccc(C(F)(F)F)cc3)sc2n1 | u | n | n | n | n | n
CCC(C)(C)n1nnnc1C(c1cc2cccc(C)c2[nH]c1=O)N1CCCC1 (configuration not stated) | n | 32µM | n | n | u | n
Cc1ccc(C2=CC(=O)C[C@H](c3ccc(F)cc3)C2)cc1 | 16µM | n | n | n | x | n
CCc1ccc2occ(CC(=O)Nc3ccc(OC)c(Cl)c3)c2c1 | 16µM | n | u | n | x | n
Oc1ccccc1-c1nc(/C=C/c2ccccc2Cl)nn1-c1ccccc1 | n | n | n | n | x | n
COc1ccc(C(c2ccc(OC)cc2)N2CCN(C(=O)c3noc(C)c3[N+](=O)[O-])CC2)cc1 | x | n | x | x | x | x
CSc1nc(N2CCOCC2)c2ccccc2n1 | n | n | n | n | n | n
COc1ccc(-c2ccccc2)cc1NC(=O)C1(C)CCN1C(=O)C(C)C (configuration not stated) | 35µM | u | n | n | x | n
COc1ccc(C(=O)CC2(O)C(=O)N(Cc3cccc(C(F)(F)F)c3)c3ccccc32)cc1 (configuration not stated) | 22µM | u | u | n | x | n
COc1cccc(NC(=O)c2csc3c2CCCCC3)c1 | 13µM | n | x | n | x | n
CCOC(=O)Cn1cc(C(=O)c2ccco2)c2ccccc21 | 18µM | n | n | n | n | n
COc1ccc(C(=O)c2oc3ccc(OC)cc3c2N)cc1 | 11µM | n | n | n | u | n
O=C(Nc1nc2ccccc2s1)C1CCCO1 (configuration not stated) | n | n | n | n | n | n
CCCOc1ccc(N2C(=O)CC(N(Cc3ccccc3)N=O)C2=O)cc1 (configuration not stated) | 20µM | n | n | n | n | n
CN(C1CCCCC1)S(=O)(=O)c1cccc(C(=O)Nc2ccccn2)c1 | 18µM | n | n | n | x | n
COCCNC(=O)C[C@H]1CC[C@H]2[C@@H](COc3ccc(NC(=O)Nc4cccc(F)c4)cc3C(=O)N2C)O1 | x | n | x | x | x | x
Cc1ccc(Cn2c(C(CO)Nc3nc(-c4ccc(F)cc4)cs3)nc3ccccc32)cc1 (configuration not stated) | n | u | n | n | x | u
Nc1nc(-c2cccs2)c(-c2cccs2)s1 | 16µM | n | n | n | n | n
CC1CCCN(CCOCCOc2ccc(Br)cc2Cl)C1 (configuration not stated) | n | n | n | n | n | n
SMILES | TDP43 rescue | FUS suppressor | aSyn rescue | Glioma ERSR ind | MBNL1-CUG inh | Abeta yeast res
COc1ccc(CC(=O)O/N=C(\N)Cc2ccc(OC)cc2)cc1 | 11.2µM | n | n | n | n | n
CCCCCCCC/C=C\CCCCCCCC(=O)NCCc1ccc(O)c(O)c1 | 22µM | u | u | n | x | n
COc1ccccc1-c1cc(C(=O)N2CCCc3ccccc32)no1 | u | n | n | n | n | n
COc1cc(C(O)c2nc(-c3cccc(C#N)c3)cs2)ccc1F (configuration not stated) | 10µM | n | u | n | x | n
O=C1OC(c2ccccc2)c2ccccc21 (configuration not stated) | n | n | n | n | n[11.5 µM] | n
Cc1ccc(Nc2ccc([N+](=O)[O-])cn2)cc1Cl | 0.89µM | n | n | n | n | n
S=c1[nH]nc(-c2ccc(Cl)cc2)n1-c1ccc2c(c1)OCCO2 | n | n | n | n | n | n
CC(=O)N1CCC[C@H]1C(=O)NCC1Cc2cc(F)cc(-c3ccc(F)c(C)c3)c2O1 (some centres not stated) | x | x | x | n | x | x
CCN(CC)CCCOc1cc2nc(N3CCCN(C)CC3)nc(NC3CCN(C)CC3)c2cc1OC | x | x | u | n | x | x
Cc1cnc(SCCN2CCOCC2)nc1C1CCCN(C(=O)c2cccc3c(C)c(C)[nH]c23)C1 (configuration not stated) | x | x | x | n | x | x
O=C(CSc1cnc2ccccc2n1)c1ccc(F)cc1 | 18µM | n | n | n | u | n
Oc1ccc(Br)cc1-c1cc(-c2ccco2)[nH]n1 | 13µM | n | n | n | n | n
Cc1ccc(Cn2c(C(CO)Nc3nc(-c4ccc(Cl)c([N+](=O)[O-])c4)cs3)nc3ccccc32)cc1 (configuration not stated) | 25µM | u | u | n | x | n
CCOC(=O)C1CCN(C(=O)c2ccc(C)c(NC(=O)c3nsc4ccccc34)c2)CC1 | 35µM | u | x | n | x | n
CCc1nc(-c2ccccc2O)n(-c2ccccc2)n1 | 14µM | n | n | n | n | n
CNC(=O)[C@@H]1C[C@H](NC2CCCCCCC2)CN1Cc1cccc(OC)c1OC | x | x | x | n | x | x
CC(=O)Nc1cccc(NC(=O)CCn2c(=O)sc3ccccc32)c1 | n | n | n | n | n | u
O=C(N/C=N/O)C1=NOC(CNc2ncc(C(F)(F)F)cc2Cl)C1 (configuration not stated) | 15.8µM | n | n | n | n | n
CCCCNC(=O)C[C@H]1C[C@@]2(C(=O)OC)C(=C[C@H](COCc3ccccc3)O[C@@H]2C)N(Cc2ccco2)C1=O | x | n | x | x | x | x
S=C(NC1CC1)SCc1ccco1 | 28µM | n | n | n | x | n
CCOC(=S)SCC(=O)Nc1nc(C)c(C)s1 | 22.4µM | n | n | u | n | u
CCOc1ccccc1C(=O)Nc1cccc(-c2ccc(N3CCOCC3)nn2)c1 | 16µM | n | n | n | x | u
COc1ccc(N2CCN(C(=O)CSc3nnc4c(C)cc5cc(C)ccc5n34)CC2)cc1 | u | x | n | n | n | n
C=C1CCN(Cc2ccccc2)S(=O)(=O)c2ccccc21 | n | n | 22µM | n | n | n
Clc1cccc2sc(N3CCCC3)nc12 | 12.6µM | n | n | n | n | n
CC(=O)N1c2ccccc2C(=O)C1N1CCN(c2ccccc2F)CC1 (configuration not stated) | 35.5µM | n | x | n | x | u
COc1ccc(CNc2cccc(F)c2)cc1Br | 13µM | x | n | n | n | n
CC(Oc1ccc(O)cc1)(P(=O)(O)O)P(=O)(O)O | x | x | x | n | x | x
Cc1ccc(OCC(=O)NNC(=S)NC(=O)C2CCCCC2)c(C)c1 | 13µM | n | u | n | n | n

Compound activity from PubChem BioAssay.
